What was measured:
Experiment in all cases: log2 ratio of Biotin-Ahx-Ub-VS probe labelling (fragment/DMSO); higher = less target engagement (more negative = stronger competition), active = hit call of the paper (q ≤ 0.05, log2 ratio ≤ -1)
Conditions in all cases: compound concentration: 200 uM; treatment time: 3 h
[1] = target: T1, USP42 (UniProt Q9H9J4)
T1 sequence (whole entry): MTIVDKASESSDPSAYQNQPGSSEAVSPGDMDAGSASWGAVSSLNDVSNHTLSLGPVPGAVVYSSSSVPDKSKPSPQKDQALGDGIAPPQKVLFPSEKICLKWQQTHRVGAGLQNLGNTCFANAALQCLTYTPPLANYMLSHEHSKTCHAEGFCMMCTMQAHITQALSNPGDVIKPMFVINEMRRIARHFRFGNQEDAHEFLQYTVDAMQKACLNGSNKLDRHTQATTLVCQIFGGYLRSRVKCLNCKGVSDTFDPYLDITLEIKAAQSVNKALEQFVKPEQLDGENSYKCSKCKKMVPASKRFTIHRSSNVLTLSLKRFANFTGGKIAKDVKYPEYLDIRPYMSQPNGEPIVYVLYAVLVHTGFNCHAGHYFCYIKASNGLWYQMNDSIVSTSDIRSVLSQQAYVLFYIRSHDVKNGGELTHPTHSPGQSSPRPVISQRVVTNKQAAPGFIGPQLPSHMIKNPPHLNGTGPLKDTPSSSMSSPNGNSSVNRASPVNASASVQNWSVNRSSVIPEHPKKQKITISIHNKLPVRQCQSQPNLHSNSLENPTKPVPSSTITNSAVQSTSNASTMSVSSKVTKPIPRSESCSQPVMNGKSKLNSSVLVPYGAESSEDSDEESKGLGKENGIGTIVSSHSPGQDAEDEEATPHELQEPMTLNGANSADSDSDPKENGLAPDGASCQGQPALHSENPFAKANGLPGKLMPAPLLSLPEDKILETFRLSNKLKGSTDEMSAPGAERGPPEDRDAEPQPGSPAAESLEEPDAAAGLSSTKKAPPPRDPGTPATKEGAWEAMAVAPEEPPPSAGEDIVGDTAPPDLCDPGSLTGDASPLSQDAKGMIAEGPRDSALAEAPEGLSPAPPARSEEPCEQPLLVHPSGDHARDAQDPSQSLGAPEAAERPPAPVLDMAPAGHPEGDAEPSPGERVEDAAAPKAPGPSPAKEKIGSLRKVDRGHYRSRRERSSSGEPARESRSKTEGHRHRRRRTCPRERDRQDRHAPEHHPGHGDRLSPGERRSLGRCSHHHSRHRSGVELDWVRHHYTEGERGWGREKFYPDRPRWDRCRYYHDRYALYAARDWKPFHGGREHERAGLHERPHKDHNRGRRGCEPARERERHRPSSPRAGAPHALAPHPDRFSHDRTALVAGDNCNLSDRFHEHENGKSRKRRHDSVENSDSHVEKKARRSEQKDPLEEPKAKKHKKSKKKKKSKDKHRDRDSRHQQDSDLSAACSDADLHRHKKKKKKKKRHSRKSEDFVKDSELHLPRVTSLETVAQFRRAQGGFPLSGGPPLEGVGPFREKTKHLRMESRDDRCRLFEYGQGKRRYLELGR
Summary of the method: (§1)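 HEK293T lysate (495 µg per sample, in Tris/CHAPS/IGEPAL buffer with protease inhibitors) was exposed in triplicate for 3 h to fragment at 200 µM or to vehicle, then to Biotin-Ahx-Ub-VS at 0.5 µM final for 1 h. Labelled DUBs were enriched on NeutrAvidin, digested with LysC and trypsin, and analysed by diaPASEF LC-MS/MS. Spectronaut label-free quantities were normalised to the global median, and values are average log2 ratios of fragment over vehicle from an unpaired t-test. Only proteins with ≥2 unique peptides were used.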

[2] = target: USP46 (UniProt P62068)
Sequence of USP46 (P62068 whole entry): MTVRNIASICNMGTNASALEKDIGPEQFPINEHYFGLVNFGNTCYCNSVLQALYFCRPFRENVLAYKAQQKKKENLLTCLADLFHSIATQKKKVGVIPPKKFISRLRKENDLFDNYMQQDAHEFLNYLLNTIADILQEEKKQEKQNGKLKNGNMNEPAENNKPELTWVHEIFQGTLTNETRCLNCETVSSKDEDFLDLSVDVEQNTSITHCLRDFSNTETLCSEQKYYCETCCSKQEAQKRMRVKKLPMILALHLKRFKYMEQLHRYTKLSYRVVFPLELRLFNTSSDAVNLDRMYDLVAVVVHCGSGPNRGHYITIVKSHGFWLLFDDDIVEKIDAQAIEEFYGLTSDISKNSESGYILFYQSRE
Summary of the method: as §1

[3] = target: T2, USP47 (UniProt Q96K76)
T2 sequence (whole entry): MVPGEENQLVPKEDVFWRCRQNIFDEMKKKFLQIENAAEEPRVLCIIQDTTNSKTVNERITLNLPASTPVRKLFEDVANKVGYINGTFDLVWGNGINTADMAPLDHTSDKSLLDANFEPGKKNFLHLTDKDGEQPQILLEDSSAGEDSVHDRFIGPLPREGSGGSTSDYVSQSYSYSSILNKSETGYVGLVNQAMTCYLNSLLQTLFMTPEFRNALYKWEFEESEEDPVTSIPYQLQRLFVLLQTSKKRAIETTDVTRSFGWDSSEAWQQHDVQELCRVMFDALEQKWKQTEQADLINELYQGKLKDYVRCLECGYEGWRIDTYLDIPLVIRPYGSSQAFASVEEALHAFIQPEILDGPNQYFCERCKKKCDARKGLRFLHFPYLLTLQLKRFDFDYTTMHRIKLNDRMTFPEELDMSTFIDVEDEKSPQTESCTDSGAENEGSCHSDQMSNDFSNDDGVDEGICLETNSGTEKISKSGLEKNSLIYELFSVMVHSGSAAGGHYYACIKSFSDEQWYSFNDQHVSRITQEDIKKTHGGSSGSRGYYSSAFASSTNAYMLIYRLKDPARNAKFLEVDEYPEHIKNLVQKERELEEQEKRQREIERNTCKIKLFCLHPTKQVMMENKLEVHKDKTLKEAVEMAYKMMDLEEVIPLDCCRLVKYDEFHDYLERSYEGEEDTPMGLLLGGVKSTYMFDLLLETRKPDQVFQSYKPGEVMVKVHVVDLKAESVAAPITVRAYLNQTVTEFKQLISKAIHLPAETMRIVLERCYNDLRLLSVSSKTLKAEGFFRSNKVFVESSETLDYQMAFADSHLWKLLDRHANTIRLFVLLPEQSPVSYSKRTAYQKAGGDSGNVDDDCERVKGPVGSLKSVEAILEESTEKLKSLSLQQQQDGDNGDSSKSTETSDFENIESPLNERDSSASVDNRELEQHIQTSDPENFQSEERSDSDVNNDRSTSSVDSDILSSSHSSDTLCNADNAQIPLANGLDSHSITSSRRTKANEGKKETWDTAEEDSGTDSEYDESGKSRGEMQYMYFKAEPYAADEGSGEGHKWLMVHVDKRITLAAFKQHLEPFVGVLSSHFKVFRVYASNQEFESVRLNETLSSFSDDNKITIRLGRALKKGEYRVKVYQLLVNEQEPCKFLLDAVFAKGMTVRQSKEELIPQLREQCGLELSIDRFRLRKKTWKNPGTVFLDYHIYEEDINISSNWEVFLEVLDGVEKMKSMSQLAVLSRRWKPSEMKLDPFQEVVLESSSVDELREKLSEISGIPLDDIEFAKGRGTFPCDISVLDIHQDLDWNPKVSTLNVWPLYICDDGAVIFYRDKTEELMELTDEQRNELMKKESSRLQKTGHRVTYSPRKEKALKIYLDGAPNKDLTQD
Summary of the method: as §1

[4] = target: T3, USP48 (UniProt Q86UV5)
T3 sequence (whole entry): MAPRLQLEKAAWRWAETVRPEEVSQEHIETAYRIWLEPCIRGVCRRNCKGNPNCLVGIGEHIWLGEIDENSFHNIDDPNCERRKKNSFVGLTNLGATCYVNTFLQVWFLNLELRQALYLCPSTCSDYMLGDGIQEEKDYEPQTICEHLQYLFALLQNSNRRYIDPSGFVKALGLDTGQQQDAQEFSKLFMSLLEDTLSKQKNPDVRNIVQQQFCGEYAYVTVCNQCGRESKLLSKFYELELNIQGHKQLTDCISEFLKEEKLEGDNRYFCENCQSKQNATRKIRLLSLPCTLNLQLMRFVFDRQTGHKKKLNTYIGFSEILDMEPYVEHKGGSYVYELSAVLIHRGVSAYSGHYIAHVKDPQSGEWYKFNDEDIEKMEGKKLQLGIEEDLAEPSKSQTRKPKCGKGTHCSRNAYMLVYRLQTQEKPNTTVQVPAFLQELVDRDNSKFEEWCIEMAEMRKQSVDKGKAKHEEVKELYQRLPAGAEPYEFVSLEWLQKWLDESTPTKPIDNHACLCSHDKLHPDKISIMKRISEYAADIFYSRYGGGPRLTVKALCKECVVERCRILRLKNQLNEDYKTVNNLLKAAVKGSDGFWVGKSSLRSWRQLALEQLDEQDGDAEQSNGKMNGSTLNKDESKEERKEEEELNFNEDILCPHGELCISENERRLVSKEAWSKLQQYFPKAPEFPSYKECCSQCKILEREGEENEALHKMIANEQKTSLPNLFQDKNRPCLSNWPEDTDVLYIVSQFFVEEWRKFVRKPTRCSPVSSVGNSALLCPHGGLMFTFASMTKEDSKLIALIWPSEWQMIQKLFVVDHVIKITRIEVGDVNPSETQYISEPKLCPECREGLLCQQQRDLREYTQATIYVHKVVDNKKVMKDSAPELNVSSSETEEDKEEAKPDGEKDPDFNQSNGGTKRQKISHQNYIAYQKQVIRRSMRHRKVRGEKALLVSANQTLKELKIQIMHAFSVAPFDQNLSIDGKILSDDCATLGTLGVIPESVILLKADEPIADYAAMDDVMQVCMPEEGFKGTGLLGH
Summary of the method: as §1

[5] = target: T4, USP5 (UniProt P45974)
T4 sequence (whole entry): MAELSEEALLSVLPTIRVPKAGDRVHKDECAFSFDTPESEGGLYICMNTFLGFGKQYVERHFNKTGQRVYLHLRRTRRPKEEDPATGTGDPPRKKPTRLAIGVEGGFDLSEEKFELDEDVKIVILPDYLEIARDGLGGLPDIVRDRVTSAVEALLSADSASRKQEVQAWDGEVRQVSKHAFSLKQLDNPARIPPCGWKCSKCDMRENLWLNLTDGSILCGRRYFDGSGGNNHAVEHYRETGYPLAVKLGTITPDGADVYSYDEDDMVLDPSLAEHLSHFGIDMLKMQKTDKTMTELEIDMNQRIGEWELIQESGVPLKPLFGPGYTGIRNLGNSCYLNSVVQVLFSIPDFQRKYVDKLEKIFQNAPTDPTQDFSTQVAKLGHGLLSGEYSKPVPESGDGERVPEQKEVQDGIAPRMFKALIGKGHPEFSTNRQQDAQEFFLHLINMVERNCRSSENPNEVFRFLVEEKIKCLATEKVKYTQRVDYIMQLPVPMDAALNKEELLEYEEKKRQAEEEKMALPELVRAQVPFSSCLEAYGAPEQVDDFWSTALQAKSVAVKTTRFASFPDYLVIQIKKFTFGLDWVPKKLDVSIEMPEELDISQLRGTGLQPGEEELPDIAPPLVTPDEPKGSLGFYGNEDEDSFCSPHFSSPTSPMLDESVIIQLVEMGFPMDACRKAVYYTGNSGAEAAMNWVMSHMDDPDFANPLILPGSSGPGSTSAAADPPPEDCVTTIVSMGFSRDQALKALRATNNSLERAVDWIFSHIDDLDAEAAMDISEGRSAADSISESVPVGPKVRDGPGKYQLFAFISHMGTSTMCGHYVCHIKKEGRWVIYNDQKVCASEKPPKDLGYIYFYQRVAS
Summary of the method: as §1

[6] = target: USP54 (UniProt Q70EL1)
Sequence of USP54 (Q70EL1 whole entry): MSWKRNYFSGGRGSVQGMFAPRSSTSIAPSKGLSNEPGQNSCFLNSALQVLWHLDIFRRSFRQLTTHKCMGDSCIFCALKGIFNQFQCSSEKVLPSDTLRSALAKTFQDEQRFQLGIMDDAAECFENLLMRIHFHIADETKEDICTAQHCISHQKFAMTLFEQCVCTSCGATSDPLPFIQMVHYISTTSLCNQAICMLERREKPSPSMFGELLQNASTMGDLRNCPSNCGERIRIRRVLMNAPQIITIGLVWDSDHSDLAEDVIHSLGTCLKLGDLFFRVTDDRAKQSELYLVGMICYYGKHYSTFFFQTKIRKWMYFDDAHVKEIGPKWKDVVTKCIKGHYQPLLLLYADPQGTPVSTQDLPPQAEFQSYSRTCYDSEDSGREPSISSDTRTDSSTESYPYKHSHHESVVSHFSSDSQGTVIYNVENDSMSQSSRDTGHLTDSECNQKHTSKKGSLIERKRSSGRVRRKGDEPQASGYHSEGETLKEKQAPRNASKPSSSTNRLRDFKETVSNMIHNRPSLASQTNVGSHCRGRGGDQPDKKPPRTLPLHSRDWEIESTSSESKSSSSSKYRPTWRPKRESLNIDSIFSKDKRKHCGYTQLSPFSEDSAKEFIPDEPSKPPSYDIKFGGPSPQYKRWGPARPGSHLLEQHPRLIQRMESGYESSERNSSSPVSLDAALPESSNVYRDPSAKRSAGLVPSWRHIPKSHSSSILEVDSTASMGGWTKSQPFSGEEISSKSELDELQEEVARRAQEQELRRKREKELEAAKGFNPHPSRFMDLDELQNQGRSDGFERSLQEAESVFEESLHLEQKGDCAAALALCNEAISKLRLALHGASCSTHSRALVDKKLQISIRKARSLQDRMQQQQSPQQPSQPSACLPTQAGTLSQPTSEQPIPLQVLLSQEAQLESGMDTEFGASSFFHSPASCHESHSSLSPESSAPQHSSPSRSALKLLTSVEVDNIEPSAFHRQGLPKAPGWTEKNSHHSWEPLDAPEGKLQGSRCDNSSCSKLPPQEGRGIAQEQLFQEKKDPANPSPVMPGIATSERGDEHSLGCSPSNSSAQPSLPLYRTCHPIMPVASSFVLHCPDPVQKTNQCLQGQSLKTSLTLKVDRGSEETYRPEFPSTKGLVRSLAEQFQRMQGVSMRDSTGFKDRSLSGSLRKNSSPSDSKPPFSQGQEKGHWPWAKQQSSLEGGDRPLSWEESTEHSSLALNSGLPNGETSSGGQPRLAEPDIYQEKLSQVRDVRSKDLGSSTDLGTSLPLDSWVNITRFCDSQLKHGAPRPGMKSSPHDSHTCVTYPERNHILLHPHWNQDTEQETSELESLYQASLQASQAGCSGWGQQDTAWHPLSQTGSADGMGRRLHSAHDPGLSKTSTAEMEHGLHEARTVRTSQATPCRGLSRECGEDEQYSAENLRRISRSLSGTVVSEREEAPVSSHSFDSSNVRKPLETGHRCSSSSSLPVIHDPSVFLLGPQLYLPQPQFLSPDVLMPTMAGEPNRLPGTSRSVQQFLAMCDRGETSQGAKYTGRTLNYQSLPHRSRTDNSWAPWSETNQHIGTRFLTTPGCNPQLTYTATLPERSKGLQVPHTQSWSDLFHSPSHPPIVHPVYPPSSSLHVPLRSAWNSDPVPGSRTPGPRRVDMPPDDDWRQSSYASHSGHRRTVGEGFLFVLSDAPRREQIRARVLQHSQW
Summary of the method: as §1

[7] = target: USP7 (UniProt Q93009)
Sequence of USP7 (Q93009 whole entry, looked up): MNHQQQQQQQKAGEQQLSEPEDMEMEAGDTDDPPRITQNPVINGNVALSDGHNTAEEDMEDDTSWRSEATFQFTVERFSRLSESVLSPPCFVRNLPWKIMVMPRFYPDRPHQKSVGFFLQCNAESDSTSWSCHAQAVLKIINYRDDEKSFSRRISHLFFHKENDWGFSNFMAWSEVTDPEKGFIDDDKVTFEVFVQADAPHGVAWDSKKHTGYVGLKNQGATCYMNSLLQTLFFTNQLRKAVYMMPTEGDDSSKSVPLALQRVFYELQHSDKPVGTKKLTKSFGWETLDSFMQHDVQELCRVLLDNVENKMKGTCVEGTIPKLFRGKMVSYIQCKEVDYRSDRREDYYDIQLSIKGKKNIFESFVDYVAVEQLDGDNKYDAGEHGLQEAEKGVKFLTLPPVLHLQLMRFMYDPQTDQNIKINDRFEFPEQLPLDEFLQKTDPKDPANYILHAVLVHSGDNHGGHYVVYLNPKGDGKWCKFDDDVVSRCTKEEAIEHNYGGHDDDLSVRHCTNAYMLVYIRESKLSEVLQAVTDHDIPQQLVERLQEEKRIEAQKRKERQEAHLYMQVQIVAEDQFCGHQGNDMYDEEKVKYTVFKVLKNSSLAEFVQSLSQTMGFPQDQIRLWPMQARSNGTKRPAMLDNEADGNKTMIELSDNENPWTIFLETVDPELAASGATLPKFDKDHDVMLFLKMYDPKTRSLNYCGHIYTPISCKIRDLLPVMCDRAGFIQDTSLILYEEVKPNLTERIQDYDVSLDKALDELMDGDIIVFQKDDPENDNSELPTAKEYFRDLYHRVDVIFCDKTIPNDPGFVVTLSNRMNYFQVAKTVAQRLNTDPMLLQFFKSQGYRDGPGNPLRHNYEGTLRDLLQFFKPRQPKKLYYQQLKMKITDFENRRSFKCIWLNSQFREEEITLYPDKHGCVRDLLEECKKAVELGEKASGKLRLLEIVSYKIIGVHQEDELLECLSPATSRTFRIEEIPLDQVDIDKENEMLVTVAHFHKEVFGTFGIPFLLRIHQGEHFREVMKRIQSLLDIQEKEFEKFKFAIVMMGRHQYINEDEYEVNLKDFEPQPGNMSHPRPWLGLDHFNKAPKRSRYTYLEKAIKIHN
Summary of the method: as §1

[8] = target: T5, USP8 (UniProt P40818)
T5 sequence (whole entry): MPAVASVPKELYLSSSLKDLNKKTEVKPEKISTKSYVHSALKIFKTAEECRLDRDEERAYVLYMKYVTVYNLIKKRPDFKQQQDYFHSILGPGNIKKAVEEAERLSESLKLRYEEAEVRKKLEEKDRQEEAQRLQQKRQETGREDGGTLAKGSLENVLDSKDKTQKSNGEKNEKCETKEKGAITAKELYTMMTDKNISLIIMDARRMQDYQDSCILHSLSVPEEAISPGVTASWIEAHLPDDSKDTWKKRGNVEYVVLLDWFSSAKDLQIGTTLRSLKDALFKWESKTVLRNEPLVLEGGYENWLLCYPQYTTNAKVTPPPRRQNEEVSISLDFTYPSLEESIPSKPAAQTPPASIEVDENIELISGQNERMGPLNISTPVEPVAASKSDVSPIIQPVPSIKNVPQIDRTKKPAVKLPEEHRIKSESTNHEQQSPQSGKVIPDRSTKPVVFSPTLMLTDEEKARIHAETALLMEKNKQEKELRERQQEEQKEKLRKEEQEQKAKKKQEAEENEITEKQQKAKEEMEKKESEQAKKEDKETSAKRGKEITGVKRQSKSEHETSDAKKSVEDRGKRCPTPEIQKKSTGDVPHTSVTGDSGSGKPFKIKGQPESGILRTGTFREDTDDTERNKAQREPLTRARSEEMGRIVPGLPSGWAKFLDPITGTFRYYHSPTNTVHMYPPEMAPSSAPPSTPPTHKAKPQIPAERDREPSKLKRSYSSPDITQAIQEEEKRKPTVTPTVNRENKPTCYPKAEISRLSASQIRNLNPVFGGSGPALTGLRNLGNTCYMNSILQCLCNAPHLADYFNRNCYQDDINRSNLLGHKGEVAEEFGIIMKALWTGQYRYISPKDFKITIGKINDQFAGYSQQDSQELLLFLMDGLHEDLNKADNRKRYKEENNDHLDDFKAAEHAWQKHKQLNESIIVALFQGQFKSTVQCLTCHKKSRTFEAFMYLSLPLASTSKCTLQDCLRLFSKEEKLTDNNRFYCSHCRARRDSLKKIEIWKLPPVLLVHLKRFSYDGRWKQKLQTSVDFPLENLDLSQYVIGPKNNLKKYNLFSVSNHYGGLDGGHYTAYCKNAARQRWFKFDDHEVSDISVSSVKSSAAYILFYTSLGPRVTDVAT
Summary of the method: as §1

[9] = target: USP9X (UniProt Q93008)
Summary of the method: as §1

[10] = target: UniProt O00487
Sequence of UniProt O00487 (O00487 whole entry): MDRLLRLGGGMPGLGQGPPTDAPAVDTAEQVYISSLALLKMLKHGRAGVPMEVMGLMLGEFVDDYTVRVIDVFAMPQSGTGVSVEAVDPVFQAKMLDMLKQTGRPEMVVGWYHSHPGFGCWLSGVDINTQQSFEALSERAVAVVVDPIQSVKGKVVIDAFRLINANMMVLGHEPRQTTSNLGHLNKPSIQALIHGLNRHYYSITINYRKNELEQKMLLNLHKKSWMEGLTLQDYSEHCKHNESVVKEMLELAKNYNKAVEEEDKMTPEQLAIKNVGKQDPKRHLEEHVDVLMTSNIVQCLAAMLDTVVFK
Summary of the method: as §1

Measured: log2 ratio of Biotin-Ahx-Ub-VS probe labelling

CC(NC(=O)CCl)c1csc(-c2ccccc2)n1.Cl (stereo not given)
inactive: [1] -0.201 | [2] -0.41 | [3] 0.0356 | [4] -0.587 | [5] -0.0456 | [6] 0.348 | [7] -0.457 | [8] -0.318 | [9] -0.619 | [10] -0.213

Cc1c(NC(=O)CCl)c(=O)n(-c2ccccc2)n1C
inactive: [1] 0.238 | [2] 0.0574 | [3] -0.882 | [4] -0.0273 | [5] -0.287 | [6] 0.0174 | [7] -0.431 | [8] 0.0124 | [9] 0.00112 | [10] -0.111

Cl.O=C(CCl)N1CCC(n2nc3ccccc3n2)CC1
inactive: [1] 0.181 | [2] -0.321 | [3] -0.894 | [4] -0.485 | [5] -0.467 | [6] -0.186 | [8] -0.518 | [9] -0.485 | [10] -0.114
active: [7] -1.88

O=C(CCl)NCCC1COCCO1 (stereo not given)
inactive: [1] 0.357 | [2] -0.000444 | [3] -0.101 | [4] -0.171 | [5] -0.0923 | [6] 0.157 | [7] -0.157 | [8] -0.26 | [9] -0.131 | [10] -0.1
